# Measurements: PubChem BioAssay (NCI)
# This is part of a sample that, as a whole, favours compounds with a hit. Of some 79,000 tested, about 15% had one in any assay. Unmarked numbers belong to inactive results. Activity calls are given as the source filed them. Rule as the data show it: active = growth inhibition above about 70%; inactive = the rest.
# Columns and labels:
# [1] = NCI Yeast Anticancer Drug Screen. Data for the rad50 strain (AID 155);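 also: 0% = growth of vehicle-only cultures of the same strain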; settings: S. cerevisiae rad50 strain growth inhibition, stronger effect = higher value
# In short: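 Cells are treated with compound, grown, and their growth is then scored against vehicle-only cultures of the same repair-deficient yeast strain.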
# [2] = NCI Yeast Anticancer Drug Screen. Data for the mec2-1 strain (AID 157); settings: S. cerevisiae mec2-1 strain, stronger effect = higher value
# In short: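 Growth inhibition is read against vehicle-treated controls after compound exposure of the mec2-1 yeast strain, which is defective in DNA damage repair or cell cycle control.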
# [3] = NCI Yeast Anticancer Drug Screen. Data for the sgs1 mgt1 strain (AID 161);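 also: 0% = growth of cultures given vehicle only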; settings: S. cerevisiae sgs1 mgt1 strain, stronger effect = higher value
# In short: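 Compounds are added to genetically altered yeast, and growth is compared with cultures given vehicle alone to give percent inhibition.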
# [4] = NCI Yeast Anticancer Drug Screen. Data for the cln2 rad14 strain (AID 165);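 also: 0% = growth equal to vehicle treated cultures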; settings: S. cerevisiae cln2 rad14 strain, stronger effect = higher value
# In short: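 Growth inhibition, relative to vehicle-treated controls, is the read-out. The test organism is a yeast strain with defined genetic alterations, cln2 rad14.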
# [5] = NCI Yeast Anticancer Drug Screen. Data for the bub3 strain (AID 167); settings: S. cerevisiae bub3 mutant strain, stronger effect = higher value
# In short: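 Part of a panel of yeast mutants defective in DNA damage repair or cell cycle regulation. Each strain is grown with compound, and inhibition is calculated relative to solvent-treated cultures.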
# [6] = NCI Yeast Anticancer Drug Screen. Data for the mlh1 rad18 strain (AID 175); settings: S. cerevisiae mlh1 rad18 strain growth inhibition, stronger effect = higher value
# In short: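 Cells of a genetically altered yeast strain, deficient in DNA damage repair, were treated with compound. Their growth was then compared with that of vehicle-treated cultures to give inhibition.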
# [7] = at 5.0 µM (retest, dose inferred, filed as 0.5)
# [8] = at 50.0 µM (retest, dose inferred, filed as 5.0)
Structure (SMILES),"growth inhibition [1, 7]","growth inhibition [1, 8]",growth inhibition ([1]; at 50.0 µM),"growth inhibition [2, 7]","growth inhibition [2, 8]",growth inhibition ([2]; at 50.0 µM),"growth inhibition [3, 7]","growth inhibition [3, 8]",growth inhibition ([3]; at 50.0 µM),"growth inhibition [4, 7]","growth inhibition [4, 8]",growth inhibition ([4]; at 50.0 µM),"growth inhibition [5, 7]","growth inhibition [5, 8]",growth inhibition ([5]; at 50.0 µM),"growth inhibition [6, 7]","growth inhibition [6, 8]",growth inhibition ([6]; at 50.0 µM)
CCCN(CCC)CCNc1ccc(C)c2sc3ccccc3c(=O)c12,19%,99% (active),99.7% (active),4%,100% (active),99.7% (active),42%,100% (active),99.5% (active),19%,99% (active),99.5% (active),35%,99% (active),99.4% (active),31%,99% (active),99.5% (active)
COc1ccc(NC(=O)/C(=C/c2ccccc2)C(C)=O)cc1,59%,98% (active),98.1% (active),57%,99% (active),98.2% (active),53%,98% (active),98.5% (active),19%,95% (active),97.5% (active),65%,98% (active),98.1% (active),68%,99% (active),98.1% (active)
Clc1cc2n[nH]nc2c(Cl)c1Cl,-6%,63%,74.8% (active),6%,84% (active),95.9% (active),16%,83% (active),46.8%,-17%,65%,88.7% (active),-13%,48%,85.8% (active),6%,94% (active),93.3% (active)
CSc1cc(Cl)c(C)cc1S(=O)(=O)NC(=O)Nc1ccc(Cl)cc1,25%,97% (active),99.1% (active),34%,99% (active),99% (active),24%,97% (active),99.5% (active),45%,97% (active),98.7% (active),35%,98% (active),98.5% (active),29%,99% (active),99.3% (active)
CC(OC(=O)Nc1cccc(Cl)c1)c1ccccc1 (configuration not stated),18%,99% (active),99.2% (active),8%,99% (active),99.5% (active),12%,99% (active),99.5% (active),7%,99% (active),99% (active),11%,99% (active),99.7% (active),11%,99% (active),99.2% (active)
CC[O-].CC[O-].[O-]c1ccccc1C=Nc1ccccc1.[O-]c1ccccc1C=Nc1ccccc1.[Ti+4],23%,23%,50.5%,22%,22%,14.8%,12%,12%,19.8%,13%,13%,29.9%,12%,12%,19.9%,23%,23%,19.9%
COc1ccc2c(c1)c(=O)c1c(NCCN(C)C)ccc3nnn2c31,13%,51%,28.2%,-18%,14%,14.4%,6%,4%,10.2%,-13%,37%,18.9%,-4%,43%,11.6%,-10%,-12%,79.7% (active)
O=C(O)c1ccc(NC(c2ccccc2)c2ccc3cccnc3c2O)cc1 (configuration not stated),-12%,98% (active),98.2% (active),2%,98% (active),98% (active),-8%,98% (active),97.8% (active),-40%,95% (active),97.5% (active),-3%,98% (active),97.7% (active),9%,98% (active),98.2% (active)
O=C(CSc1nnc(Cc2ccccc2)o1)Nc1ccc(Cl)cc1[N+](=O)[O-],1%,56%,83% (active),-13%,57%,50.3%,4%,49%,76.5% (active),10%,51%,21.8%,-10%,64%,15.1%,4%,53%,83.8% (active)
NCC1CCNCC1,2%,-6%,-16.7%,-2%,-19%,-9.25%,2%,3%,-15.2%,0%,-6%,16%,-5%,1%,3.9%,10%,0%,-4%
NC(=O)c1ccc[n+](CC(=O)Nc2ccc(Cl)cc2)c1,2%,-3%,5.6%,-9%,-4%,-1.35%,-5%,-28%,-7.2%,-1%,-6%,-57.3%,0%,-11%,31%,11%,4%,-13.9%
CCOC(=O)C(C)(C)Oc1ccc2c(=O)cc(-c3ccccc3)oc2c1,-8%,95% (active),85.5% (active),-28%,96% (active),93% (active),-43%,95% (active),93.4% (active),6%,96% (active),92.5% (active),-17%,97% (active),92.5% (active),-56%,94% (active),89.9% (active)
CCCCCCCCCCCCCCCCCCNCCCCCCCCCCCCCCCC,6%,3%,52.7%,-1%,8%,38.5%,5%,0%,49.9%,-1%,2%,75% (active),-5%,3%,69.2%,4%,6%,45.8%
CC(=O)C(=C(I)I)c1ccccc1,-20%,71% (active),51.6%,-21%,89% (active),55%,-27%,93% (active),73.7% (active),8%,34%,30.8%,-34%,83% (active),33.4%,-28%,80% (active),24.2%
CS(=O)(=O)OCCN(CCOS(C)(=O)=O)c1ccc(C=Nc2ccc3ccccc3c2)c(Cl)c1,5%,22%,10.4%,-203%,-3%,23.1%,3%,14%,34%,11%,-9%,35.4%,0%,-9%,5.85%,7%,34%,66%
O=C1/C(=C/c2ccc3c(c2)OCO3)Sc2scc(-c3ccc(O)c(O)c3)[n+]21,25%,98% (active),83.8% (active),33%,99% (active),88.3% (active),67%,98% (active),91% (active),26%,98% (active),89.4% (active),97% (active),98% (active),88.5% (active),27%,99% (active),90.8% (active)
CC(C)SC(=S)S(=O)(=O)c1ccc(Cl)cc1,5%,69%,99.4% (active),0%,64%,99.8% (active),18%,74% (active),99.7% (active),-6%,63%,78.2% (active),11%,83% (active),99.7% (active),8%,76% (active),99.7% (active)
Cc1cccc2c1Oc1ccccc1C2N1C(=O)/C(=C/c2ccccc2Cl)SC1=S (configuration not stated),99% (active),74% (active),60.1%,99% (active),48%,29.1%,100% (active),29%,38.4%,96% (active),1%,16.4%,99% (active),74% (active),12.6%,99% (active),72% (active),64.2%
CCSc1nnc(CSc2nc(-c3ccccc3)c(-c3ccccc3)[nH]2)n1-c1ccccc1,35%,35%,79.1% (active),30%,30%,68.7%,32%,32%,76.7% (active),26%,26%,74.5% (active),25%,25%,63.9%,28%,28%,62.5%
